Measured values published in the supplement of paper PMC10127200.
Counter-ions that a name gives are not always drawn.

How the values were obtained:
Assay in all cases: Euclidean distance of Cell Painting phenotypic profile (signed KS, 77 features) to DMSO centroid (dimensionless distance); 5 or 10 uM (library dependent); higher = stronger phenotypic change vs DMSO (phenoactivity)
Conditions in all cases: 48 h
786-O = system: 786-O
Procedure, shortened: (§1)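 Phenoactivity is defined as the Euclidean distance from a compound profile to the median vehicle profile. Each profile comprised 77 Harmony features, scored as signed Kolmogorov-Smirnov statistics versus same-plate vehicle wells, then plate-position corrected, correlation-weighted and replicate-averaged at the top dose. Five cancer lines and one healthy fibroblast line were exposed to library compounds for 48 h at 10 or 5 uM (0.1% DMSO final).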

A549 = system: A549
Procedure, shortened: as §1

DU145 = system: DU145
Procedure, shortened: as §1

FB = system: FB
Procedure, shortened: as §1

HEPG2 = system: HEPG2
Procedure, shortened: as §1

OVCAR4 = system: OVCAR4
Procedure, shortened: as §1

| SMILES | Euclidean distance (786-O) | Euclidean distance (A549) | Euclidean distance (DU145) | Euclidean distance (FB) | Euclidean distance (HEPG2) | Euclidean distance (OVCAR4) |
| --- | --- | --- | --- | --- | --- | --- |
| CNC(=O)c1ccc2cc([C@@]3(O)CCn4cncc43)ccc2c1 [TAK-700 (Orteronel)] | 0.951 | 0.683 | 0.67 | 1.1 | 1.1 | 0.845 |
| N[C@@H]1c2cccnc2[C@H](OC(=O)N2CCC(n3c(=O)[nH]c4ncccc43)CC2)CC[C@H]1c1cccc(F)c1F | 1.04 | 0.68 | 0.986 | 1.29 | 0.768 | 1.31 |
| COC(=O)C1=CO[C@@H](O[C@@H]2O[C@H](CO)[C@@H](O)[C@H](O)[C@H]2O)[C@@H]2[C@@H](C)[C@@H](O)C[C@H]12 [Loganin] | 0.879 | 0.804 | 1.02 | 0.781 | 0.691 | 0.971 |
| CN(C(=O)c1c(O)c2ccccc2n(C)c1=O)c1ccccc1 [Roquinimex] | 0.929 | 0.796 | 1.13 | 1.32 | 0.76 | 0.974 |
| Nc1ccn([C@@H]2O[C@H](CO)[C@@H](O)[C@@H]2O)c(=O)n1 [Cytarabine hydrochloride] | 3.21 | 3.25 | 2.45 | 2.97 | 2.73 | 3.43 |
| Cn1cc(-c2ccc(S(=O)(=O)n3ccc(/C=C/C(=O)Nc4ccccc4N)c3)cc2)cn1 | 2.25 | 2.63 | 2.82 | 2.84 | 3.21 | 3.37 |
| CO/N=C(\C(=O)N[C@@H]1C(=O)N2C(C(=O)O)=CCS[C@H]12)c1csc(N)n1 [Ceftizoxime sodium] | 0.557 | 0.807 | 1.33 | 1.07 | 0.578 | 0.958 |
| O=C(O)c1ccccc1C(=O)Nc1ccc(S(=O)(=O)Nc2nccs2)cc1 [Phthalylsulfathiazole] | 1.08 | 1.02 | 0.914 | 1.11 | 0.685 | 0.869 |
| CN1CCC(=C2c3ccccc3C=Cc3ccccc32)CC1 [Cyproheptadine HCl] | 1.25 | 0.786 | 1.84 | 2.04 | 2.64 | 1.39 |
| O=C1c2cccc(O)c2C(=O)c2c(O)cccc21 [Danthron] | 1.02 | 0.914 | 1.19 | 0.924 | 0.868 | 1.12 |
| OC(CCN1CCCCC1)(c1ccccc1)C1CCCCC1 (stereo not drawn) [Trihexyphenidyl hydrochloride] | 1.04 | 1.1 | 0.794 | 0.849 | 1.17 | 2.16 |
| C[C@H]1NCc2cc(-c3ccc4c(=O)c(C(=O)O)cn(C5CC5)c4c3OC(F)F)ccc21 [Garenoxacin] | 0.629 | 0.876 | 0.678 | 1.54 | 0.463 | 1.08 |
| CC(C)(CO)[C@@H](O)C(=O)NCCCO [D panthenol] | 1.37 | 0.791 | 0.819 | 1.14 | 0.659 | 1.64 |
| O=C1Nc2ccc(Cl)cc2[C@@](C#CC2CC2)(C(F)(F)F)O1 [Efavirenz] | 1.21 | 1.3 | 2.23 | 1.28 | 0.747 | 1.1 |
| CNC(=O)c1nn(C)c2c1C(C)(C)Cc1cnc(Nc3ccc(N4CCN(C)CC4)cc3)nc1-2 | 2.4 | 3.03 | 2.9 | 3.36 | 2.65 | 2.9 |
| Clc1ccc2nsnc2c1NC1=NCCN1 [Tizanidine] | 1.07 | 0.538 | 0.815 | 0.569 | 0.572 | 0.608 |
| C=C1CC[C@@H]2[C@](C)(CO)[C@H](O)CC[C@@]2(C)[C@H]1C/C=C1\C=COC1=O [Dehydroandrographolide] | 1 | 0.867 | 0.554 | 0.87 | 0.517 | 1.29 |
| C=CC(=O)Nc1cc(Nc2nccc(-n3cc(CN(C)C)c(-c4ccccc4)n3)n2)c(OC)cc1N1CCOCC1 | 0.904 | 1.76 | 1.79 | 1.2 | 1.27 | 2.16 |
